Results as given in paper PMC12670160, “A drug-repurposing screen of FDA- and EMA-approved drugs identifies two NF-κB inhibitors active against eumycetoma” (Journal of Antimicrobial Chemotherapy, 2025).

The compounds below were run on M. mycetomatis strain mm55. Conditions: primary screen, metabolic activity vs growth control; 96 h, 2 µM; inhibitor.
Set-up: species or system Madurella mycetomatis MM55 hyphae; CellTiter-Glo 3D luminescence viability of fungal hyphae, single-point 2 uM library screen, per cent of growth control
Experimental: To determine the in vitro susceptibility of M. mycetomatis to the compounds, a hyphal inoculum was prepared as described elsewhere.[19] This M. mycetomatis hyphal suspension (60 µL) was added to each of the wells in the 384-well plate, leading to a final testing concentration of 2 µM per compound. Each plate also contained a growth control (60 µL of M. mycetomatis hyphal suspension, plus 0.6 µL of DMSO) and a negative control (60 µL of culture medium, plus 0.6 µL of DMSO). Plates were then incubated for 4 days at 37°C, after which 30 µL of CellTiter-Glo 3D Cell Viability reagent was added to every well.[19] After 25 min of incubation at room temperature, the luminescence was measured with a CytoFluor Series 4000 luminometer (PerSeptive Biosystems, Framingham, MA, USA). To determine the metabolic activity, the following formula was used: where, GC is growth control and NC is negative control. The luminescence measured for the GC is considered as 100% metabolic activity. The luminescence for the NC is considered as 0% metabolic activity. […] The Oncode Drug Repurposing library was based on the drug repurposing library from the Drug Repurposing Hub of the Broad Institute and recreated by the Oncode institute.[13] The library contained 5631 drugs.[18] […]

| SMILES | % viability [%] |
| --- | --- |
| C[C@]12CC[C@@H]3c4ccc(OC(=O)N(CCCl)CCCl)cc4CC[C@H]3[C@@H]1CC[C@@H]2OP(=O)(O)O [ONC0003506, estramustine phosphatena] | 76.07 |
| C[N+]1(C)CCc2cc3c(cc2[C@H]1[C@@H]1OC(=O)c2c1ccc1c2OCO1)OCO3 [ONC0000006, bicucullinemethochloride] | 85.19 |
